Active and inactive are the calls of the source. Calls come from the whole dose curve; as a rule, active = well fitted curve in the direction sought with a large enough effect; inactive = no such curve, though single readings can be large or run the other way.

Sequence of Alpha-galactosidase A (Homo sapiens) (P06280 whole entry, looked up): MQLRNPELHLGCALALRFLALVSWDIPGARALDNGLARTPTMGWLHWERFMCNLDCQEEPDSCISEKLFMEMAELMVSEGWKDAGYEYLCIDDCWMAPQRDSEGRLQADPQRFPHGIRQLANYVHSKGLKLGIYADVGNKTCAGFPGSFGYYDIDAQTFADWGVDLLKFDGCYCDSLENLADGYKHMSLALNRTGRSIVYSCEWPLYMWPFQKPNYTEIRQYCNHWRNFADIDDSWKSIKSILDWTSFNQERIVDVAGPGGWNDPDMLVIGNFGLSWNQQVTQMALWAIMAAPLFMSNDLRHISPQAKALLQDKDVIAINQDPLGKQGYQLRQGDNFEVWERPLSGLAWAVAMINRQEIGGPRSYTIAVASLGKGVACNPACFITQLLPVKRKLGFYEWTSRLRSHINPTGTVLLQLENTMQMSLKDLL

The assay has as its target Alpha-galactosidase A (Homo sapiens) (UniProt P06280). The assay is described as follows: qHTS Assay for Inhibitors and Activators of N370S glucocerebrosidase as a Potential Chaperone Treatment of Gaucher Disease: Alpha-Galactosidase Counterscreen. As to conditions: purified enzyme, 4-MU-alpha-Gal fluorescence, 20 min; series mostly up to 57.5 µM. The text has this:
NIH Chemical Genomics Center [NCGC] NIH Molecular Libraries Probe Production Centers Network [MLPCN] MLPCN Grant: MH086442-01 Assay Submitter (PI): Wei Zheng Glucocerebrosidase (GC) catalyzes the hydrolysis of beta-glucocerebroside to glucose and ceramide in lysosomes. Mutations in the glucocerebrosidase gene result in Gaucher disease, an autosomal recessive lysosomal storage disorder. Many of the mutations encountered in patients with Gaucher disease are missense alterations that may cause misfolding, decreased stability and/or mistrafficking of this lysosomal protein. […] These inhibitors include iminosugar analogs and three non-iminosugar inhibitors identified from a previous HTS of 62,000 compounds with the wild type recombinant enzyme. However, the enhancement of enzyme activity by the chaperone action of an enzyme inhibitor must be balanced against the direct inhibition of the enzyme. An enzyme activator could also function as a chaperone by binding to the enzyme and helping to correct its misfolding and mistrafficking. While activators for GC have not yet been identified, they may have better therapeutic potential than inhibitors. Therefore the discovery and development of chemical activators may provide a new strategy for the chaperone therapy. To characterize compound selectivity, selected hits from the primary screen were screened against purified alpha-galactosidase, a related sugar hydrolase. Alpha-galactosidase is a homodimeric glycoprotein that hydrolyzes the terminal alpha-galactosyl moieties from glycolipids and glycoproteins.
NCGC Assay Protocol Summary: This is a fluorogenic enzyme assay with 4-Methylumbelliferyl alpha-D-galactopyranoside as the substrate and human […] as the enzyme preparation. Upon the hydrolysis of this fluorogenic substrate, the resulting product, […]. 4-Methyllumbelliferone, can be excited at 365 nm and emits at 440 nm. This fluorescence which can be detected by a standard fluorescence plate reader. Data were normalized to the controls for basal activity (without enzyme) and 100% activity (with enzyme). In the AC50 values were determined from concentration-response data modeled with the standard Hill equation. Assay buffer: 50 mM citric acid (titrated with potassium phosphate to pH 4.5), 0.005% Tween-20, pH 4.5. (pH 4.5 is an optimal condition for this enzyme assay) 1536-well assay protocol for the human alpha-galactosidase: (1) Add 2 ul/well of enzyme (12 nM final) (2) Add 23 nL compounds in DMSO solution. The final titration was 0.7 nM to 77 uM. (3) Add 1 ul of substrate ([…]) (4) Incubate at room temperature for 20 min. (5) Add 2 ul stop solution (1M NaOH and 1M Glycine mixture, pH 10) (6) Detect the assay plate in a ViewLux plate reader (PerkinElmer) with Ex=365 nm and Em=440nm. Keywords: MLSMR, MLPCN, NIH Roadmap, qHTS, NCGC, : Alpha-galactosidase, Fabry Disease, pharmacological chaperone, chaperone therapy
For `O=S(=O)(c1ccccc1Cl)N1CCN(c2nc(-c3ccccc3)nc3ccccc23)CC1`, the compound was called inactive. Turning to `O=[N+]([O-])c1ccccc1S(=O)(=O)N1CCN(c2nc(-c3ccccc3)nc3ccccc23)CC1`, the result was inactive. Turning to `O=S(=O)(c1ccccc1)N1CCN(c2nc(-c3ccc(F)cc3)nc3cc(Cl)ccc23)CC1`, the compound was called inactive. Turning to `O=S(=O)(c1ccc(Cl)cc1)N1CCN(c2nc(-c3ccc(Cl)cc3)nc3ccccc23)CC1`, the compound was called inactive.

Take `O=S(=O)(c1cccc(C(F)(F)F)c1)N1CCN(c2nc(-c3ccccc3)nc3ccccc23)CC1`: the result was inactive. Take `COc1ccc(-c2nc(N3CCN(S(=O)(=O)c4ccc(F)cc4)CC3)c3ccccc3n2)cc1`: the compound was classed as inactive. In the case of `O=S(=O)(c1ccc(Cl)cc1)N1CCN(c2nc(-c3cccc(Br)c3)nc3ccccc23)CC1`, the compound was called inactive. For `O=S(=O)(c1ccc(OC(F)(F)F)cc1)N1CCN(c2nc(-c3cccs3)nc3ccccc23)CC1` the value was “inactive”. In the case of `CCOc1ccc(S(=O)(=O)N2CCN(c3nc(-c4ccccc4)nc4ccccc34)CC2)cc1OCC`, the compound was classed as inactive.

With `O=S(=O)(c1ccc2c(c1)OCCO2)N1CCN(c2nc(-c3cccs3)nc3ccccc23)CC1`, the compound was classed as inactive.

Take `CC(=O)c1ccc(S(=O)(=O)N2CCN(c3nc(-c4ccccc4)nc4ccccc34)CC2)cc1`: the compound was called inactive. With `O=S(=O)(c1ccccc1)N1CCN(c2nc(-c3cccs3)nc3ccccc23)CC1`, the compound was classed as inactive. In the case of `O=[N+]([O-])c1ccc(S(=O)(=O)N2CCN(c3nc(-c4ccccc4)nc4ccccc34)CC2)cc1`, the compound was classed as inactive. As to `O=S(=O)(c1cccc(Cl)c1)N1CCN(c2nc(-c3cccs3)nc3ccccc23)CC1`, the call was inactive. Consider `O=S(=O)(c1ccc(F)cc1)N1CCN(c2nc(-c3ccccc3)nc3cc(Cl)ccc23)CC1`, for which the result was inactive. In the case of `O=S(=O)(c1ccc2ccccc2c1)N1CCN(c2nc(-c3ccccc3)nc3ccccc23)CC1`, the outcome was inactive. For `O=S(=O)(c1ccc(C(F)(F)F)cc1)N1CCN(c2nc(-c3cccs3)nc3ccccc23)CC1`, the outcome was inactive. For `O=S(=O)(c1cccc(Cl)c1)N1CCN(c2nc(-c3ccccc3)nc3ccccc23)CC1` the value was “inactive”; for `O=S(=O)(c1ccc2ccccc2c1)N1CCN(c2nc(-c3cccs3)nc3ccccc23)CC1`, “inactive”.

For the compound `NS(=O)(=O)c1ccc(S(=O)(=O)N2CCN(c3nc(-c4ccccc4)nc4ccccc34)CC2)cc1`, the outcome was inactive. With `CCOC(=O)c1ccc(S(=O)(=O)N2CCN(c3nc(-c4ccccc4)nc4ccccc34)CC2)cc1`, the compound was classed as inactive. For `N#Cc1ccc(S(=O)(=O)N2CCN(c3nc(-c4cccs4)nc4ccccc34)CC2)cc1`, the outcome was inactive.

For the compound `O=S(=O)(c1ccc(F)cc1)N1CCN(c2nc(-c3cccs3)nc3cc(Cl)ccc23)CC1`, the compound was called inactive. For the compound `O=S(=O)(c1ccc(F)cc1)N1CCN(c2nc(-c3ccc(F)cc3)nc3cc(Cl)ccc23)CC1`, the outcome was inactive. For `O=[N+]([O-])c1cccc(S(=O)(=O)N2CCN(c3nc(-c4ccccc4)nc4ccccc34)CC2)c1` the value was “inactive”; for `O=S(=O)(c1cccc(C(F)(F)F)c1)N1CCN(c2nc(-c3cccs3)nc3ccccc23)CC1`, “inactive”; for `CC(C)(C)c1ccc(S(=O)(=O)N2CCN(c3nc(-c4cccs4)nc4ccccc34)CC2)cc1`, “inactive”. Regarding `O=S(=O)(c1ccc(Br)cc1)N1CCN(c2nc(-c3ccccc3)nc3ccccc23)CC1`, the outcome was inactive. As for `N#Cc1ccc(S(=O)(=O)N2CCN(c3nc(-c4ccccc4)nc4ccccc34)CC2)cc1`, the outcome was inactive. As to `O=[N+]([O-])c1cccc(S(=O)(=O)N2CCN(c3nc(-c4cccs4)nc4ccccc34)CC2)c1`, the result was inactive.

The values above are taken from PubChem BioAssay AID2578 (National Center for Advancing Translational Sciences (NCATS), 2010).
